Results on nine compounds are retold here after PubChem BioAssay (NCI).

Among the test systems are HCT-15 colon; HT29 colon; SNB-75 CNS; SNB-19 CNS; U251 CNS; PC-3 prostate; SK-MEL-5 melanoma; LOX IMVI melanoma; SK-MEL-28 melanoma; SK-MEL-2 melanoma; EKVX NSCLC; UO-31 renal; TK-10 renal; ACHN renal; CAKI-1 renal; A498 renal; CCRF-CEM leukemia; MOLT-4 leukemia; SN12C renal; UACC-62 melanoma.
Holding throughout (experiment): NCI-60 one-dose screen, 48 h (100 = growth as untreated, 0 = no growth, -100 = all killed)
What all share (details): 10 µM unless noted

Compounds without any hit were thinned out: in the full panel of roughly 83,000, 20% have a hit.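 Plates (96-well) were seeded with cells, treated with compound at one concentration, and incubated for 48 hours before percent growth was determined.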 A number with no mark means an inactive call. Activity calls are given as the source filed them. How the source made its calls: active means growth percent below 10; inactive means the rest.

As to `CCCCc1ccc(C(N)=O)nc1`, the growth was 94.1% in the assay on HCT-15 colon; 109% in the assay with HT29 colon; 79.2% in the assay with SNB-75 CNS; 102% in the assay on SNB-19 CNS; 100% in the assay on U251 CNS; 98.7% with PC-3 prostate. The growth is 101% in the assay with SK-MEL-5 melanoma; 89% in the assay with LOX IMVI melanoma; -97.1% (active) in the assay on SK-MEL-28 melanoma; 96% with SK-MEL-2 melanoma; 100% with EKVX NSCLC; 88.7% with UO-31 renal. Also, the growth with TK-10 renal was 103%; in the assay with ACHN renal, 98.8%; in the assay on CAKI-1 renal, 102%; with A498 renal it was -4.32% (active); with CCRF-CEM leukemia it was 92%; in the assay with MOLT-4 leukemia it was 101%.
Turning to `CCCCCCCCCCCCCCCCNC(=O)Nc1ccc2ccccc2c1`, the growth in the assay with HCT-15 colon was 103%; in the assay with HT29 colon, 107%; with SNB-75 CNS, 98.1%; with SNB-19 CNS, 96.9%; in the assay on U251 CNS it was 105%; with PC-3 prostate it was 91.5%. Further, the growth with SK-MEL-5 melanoma is 99.4%; in the assay on LOX IMVI melanoma it was 101%; with SK-MEL-28 melanoma, 108%; in the assay on SK-MEL-2 melanoma, 118%; in the assay with SN12C renal, 89.7%; in the assay on UO-31 renal, 104%. Further, the growth in the assay with TK-10 renal is 110%; with CAKI-1 renal, 107%; in the assay with A498 renal, 104%; in the assay on MOLT-4 leukemia it was 105%.
With `COc1cccc(N2CCN(c3cccc(C)n3)CC2)c1`, the growth in the assay on HCT-15 colon was 105%; in the assay with HT29 colon it was 94.9%; with SNB-75 CNS, 133%; in the assay with SNB-19 CNS, 113%; with U251 CNS, 97.7%; with PC-3 prostate, 99.6%. Also, the growth in the assay on SK-MEL-5 melanoma was 92.4%; in the assay with LOX IMVI melanoma, 103%; with SK-MEL-28 melanoma it was 111%; in the assay on SK-MEL-2 melanoma, 94%; in the assay with SN12C renal it was 105%; in the assay on TK-10 renal, 123%. In addition, the growth in the assay on ACHN renal was 108%; in the assay on CAKI-1 renal it was 82.4%; in the assay on A498 renal, 93.9%; in the assay on MOLT-4 leukemia, 101%.
Consider `N#Cc1c(-c2ccc(F)cc2)n2c(nc1=O)SC(=O)C2=O`, for which the growth in the assay on HCT-15 colon was 106%; with HT29 colon it was 105%; in the assay on SNB-75 CNS, 83.8%; with SNB-19 CNS, 103%; in the assay with U251 CNS, 92.2%; in the assay on PC-3 prostate it was 92.1%. The growth in the assay with UACC-62 melanoma was 80.2%; in the assay with LOX IMVI melanoma, 87.3%; in the assay on SK-MEL-28 melanoma it was 102%; with SK-MEL-2 melanoma, 92%; in the assay on EKVX NSCLC, 91.3%; in the assay with SN12C renal it was 91.1%. The growth with UO-31 renal is 110%; in the assay on ACHN renal, 90.3%; with CAKI-1 renal, 86.4%; in the assay on A498 renal it was 70%; in the assay on CCRF-CEM leukemia, 85.4%; in the assay on MOLT-4 leukemia, 90.5%.
On to `O=C1OC2(c3ccccc31)c1ccccc1-c1ccccc12`, for which the growth in the assay with HCT-15 colon was 71.4%; with HT29 colon, 74.6%; in the assay on SNB-75 CNS it was 61.2%; with SNB-19 CNS, 83%; with U251 CNS, 63.6%; in the assay on PC-3 prostate, 74.4%. Moreover, the growth in the assay on UACC-62 melanoma was 57.4%; with LOX IMVI melanoma it was 77.6%; in the assay with SK-MEL-28 melanoma, 74.5%; in the assay on SK-MEL-2 melanoma it was 65%; in the assay on EKVX NSCLC, 87.9%; with SN12C renal, 90.4%. The growth is 65.7% with UO-31 renal; 82.7% with TK-10 renal; 101% with ACHN renal; 62.3% in the assay on CAKI-1 renal; 69.8% in the assay with A498 renal; 72.4% in the assay with CCRF-CEM leukemia. In the assay with MOLT-4 leukemia, the growth is 82.9%.
Take `Cc1n(Cc2ccc3ccccc3c2)cc[n+]1Cc1ccc2ccccc2c1`: the growth in the assay with HCT-15 colon is 85.3%; with HT29 colon, 1.25% (active); in the assay with SNB-75 CNS, 1.07% (active); in the assay with SNB-19 CNS it was 2.02% (active); in the assay with U251 CNS, 8.17% (active); in the assay with PC-3 prostate, 14.1%. In addition, the growth in the assay with SK-MEL-5 melanoma is -92% (active); in the assay with LOX IMVI melanoma, -75% (active); in the assay on SK-MEL-28 melanoma it was -11.6% (active); in the assay with EKVX NSCLC, 47%; in the assay with SN12C renal it was 2.52% (active); in the assay on UO-31 renal, 81.5%. The growth is 23.5% in the assay on TK-10 renal; 80.1% in the assay on ACHN renal; 31.2% in the assay on A498 renal; 24.1% in the assay with CCRF-CEM leukemia; 11.3% with MOLT-4 leukemia.
As to `COc1cc2c(cc1OC)C(=O)/C(=C/c1cccc(OCC(=O)c3ccccc3)c1)C2`, the growth with HCT-15 colon was 83.4%; with HT29 colon, 42.1%; in the assay on SNB-75 CNS it was 85.2%; with SNB-19 CNS, 93.3%; with U251 CNS it was 74.2%; in the assay with PC-3 prostate, 62%. The growth in the assay on SK-MEL-5 melanoma is 67.6%; in the assay on LOX IMVI melanoma, 72.3%; in the assay with SK-MEL-28 melanoma it was 107%; with SK-MEL-2 melanoma, 44.1%; with EKVX NSCLC, 94.4%; in the assay with SN12C renal, 88.8%. In addition, the growth with UO-31 renal is -19.2% (active); in the assay on TK-10 renal it was 122%; in the assay with ACHN renal it was 96.9%; in the assay on CAKI-1 renal, 93.4%; in the assay with A498 renal, 103%; in the assay with CCRF-CEM leukemia it was 38%. For the same compound, the growth in the assay on MOLT-4 leukemia was 55.3%.
As for `FC(F)(F)c1ccc(-c2cnc(-c3nn[nH]n3)nc2NC2CCCCCC2)cc1`, the growth in the assay with HCT-15 colon was 38.7% [50 µM]; in the assay on HT29 colon, 66.8% [50 µM]; in the assay with SNB-75 CNS it was 93.7% [50 µM]; with SNB-19 CNS, 41.3% [50 µM]; with U251 CNS, 33.8% [50 µM]; with PC-3 prostate, 28.5% [50 µM]. The growth in the assay on SK-MEL-5 melanoma was 71% [50 µM]; in the assay on LOX IMVI melanoma it was 41.6% [50 µM]; with SK-MEL-28 melanoma it was 74.1% [50 µM]; in the assay with SK-MEL-2 melanoma, 47.3% [50 µM]; with SN12C renal, 50.9% [50 µM]; with UO-31 renal, 38.2% [50 µM]. Besides, the growth in the assay on TK-10 renal is 105% [50 µM]; with ACHN renal, 68.9% [50 µM]; with CAKI-1 renal it was 36.8% [50 µM]; in the assay on MOLT-4 leukemia, 25.4% [50 µM].
Consider `Cc1ccc(/C=C(/C#N)n2nnc3ncccc32)cc1`, for which the growth is 2.19% (active) with HCT-15 colon; 6.53% (active) in the assay with HT29 colon; -2.77% (active) with SNB-75 CNS; 56.7% with SNB-19 CNS; 40.4% in the assay with U251 CNS; 22.3% in the assay with PC-3 prostate. Moreover, the growth with SK-MEL-5 melanoma was 12.5%; with LOX IMVI melanoma, 4.54% (active); in the assay with SK-MEL-28 melanoma, 28.3%; in the assay on SK-MEL-2 melanoma, 17.1%; with EKVX NSCLC, 24.8%; in the assay on SN12C renal, 8.6% (active). Further, the growth in the assay on UO-31 renal is 24.3%; in the assay on ACHN renal it was 0.614% (active); in the assay with A498 renal, -7.36% (active); in the assay on CCRF-CEM leukemia, 9.57% (active); in the assay with MOLT-4 leukemia, 11.8%.
